# Only some compounds are listed: those with a hit (about 4% of all), similar ones and a draw of the others.
# Rv3671c protease: inhibits the M. tuberculosis serine protease Rv3671c. AID 2606. hit rate 0.048% among 320,000. inhibition, % at 5.96 µM; in the data active = inhibition above about 38%;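 note: extracellular domain of Rv3671c used as enzyme; 0% = enzyme with DMSO and 100% = no enzyme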
# Mtb FBA inh: inhibitors of M. tuberculosis fructose-bisphosphate aldolase; P9WQA3; purified M. tuberculosis FBA, fluorescence read-out; inhibition, % at 1 µM; hit rate 2.3% among 360,000; AID 588726;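 note: 0% = vehicle and 100% = reference inhibitor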
# Mtb betalactam: beta-lactam sensitization of Mtb H37Rv | M. tuberculosis H37Rv growth with meropenem, percent inhibition | inhibition, % at 25 µM | hit rate 0.27% among 330,000; call rule not given here;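 note: growth measured after seven days incubation then overnight dye step; 0% = bacteria only wells and 100% = bacteria with antibiotic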
# GDH-TPI counter-1: inhibits GDH-TPI coupling enzymes, artifact for Mtb FBA screen; inhibition, % at 4.8 µM; GDH-TPI coupled enzyme counterscreen, NADH absorbance; hit rate 1.2% among 360,000; in the data active = inhibition above about 30%;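 note: 0% = DMSO wells and 100% = wells lacking the enzyme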
# RecA splice inh: inhibitors of M. tuberculosis RecA intein splicing; P9WHJ3; cell-free RecA intein splicing, fluorescence; inhibition, % (test concentration not listed); hit rate 0.75% among 290,000; AID 2221; in the data active = inhibition above about 30%;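 note: 0% = vehicle wells and 100% = reference inhibitor control wells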
# UGM FP inh: blocks M. tuberculosis UGM enzyme. purified UGM, fluorescence polarization probe displacement. inhibition, % at 10 µM. hit rate 0.06% among 320,000. AID 504406; in the data active = inhibition above about 10%, passing the limit was not always enough
# Target sequence (P9WIQ1 whole entry, looked up): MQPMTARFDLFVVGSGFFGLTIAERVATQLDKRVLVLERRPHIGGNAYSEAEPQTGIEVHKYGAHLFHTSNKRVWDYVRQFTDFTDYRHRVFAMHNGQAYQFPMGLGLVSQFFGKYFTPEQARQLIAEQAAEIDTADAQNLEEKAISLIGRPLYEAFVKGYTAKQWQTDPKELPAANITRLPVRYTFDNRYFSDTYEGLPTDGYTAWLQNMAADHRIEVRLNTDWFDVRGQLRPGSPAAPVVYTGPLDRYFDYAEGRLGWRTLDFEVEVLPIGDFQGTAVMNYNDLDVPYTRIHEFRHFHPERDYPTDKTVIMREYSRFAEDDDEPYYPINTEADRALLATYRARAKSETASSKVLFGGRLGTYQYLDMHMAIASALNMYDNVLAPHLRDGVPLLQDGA
# Mtb FBA inh conf: Mtb FBA inhibition, confirmed; shares compounds with Mtb FBA inh; purified M. tuberculosis FBA, fluorescence read-out; inhibition, % at 1 µM; hit rate 78% among 5,600;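 note: 0% = vehicle wells and 100% = reference inhibitor wells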
# GDH-TPI counter-2: inhibits GDH-TPI coupling enzymes, flagging Mtb FBA hits | shares compounds with Mtb FBA inh | GDH-TPI coupled enzyme counterscreen, fluorescence | inhibition, % at 1 µM | hit rate 81% among 5,600 | AID 652141; in the data active = inhibition above about 10%
# GDH-TPI dose: GDH-TPI dose response counter-screen for Mtb FBA | hit rate 79% among 170 | shares compounds with Mtb FBA inh | IC50, µM | GDH-TPI coupled enzyme assay, fluorescence, artifact counterscreen; call rule not given here
# * marks the source's active call; other numbers are inactive results; i = inactive; nt = no result given; + = active, no number. Cut-off read from the data, not from the text of the source, unless noted: active = inhibition above about 27%; inactive = the rest.
SMILES,Rv3671c protease,Mtb FBA inh,Mtb betalactam,GDH-TPI counter-1,RecA splice inh,UGM FP inh,Mtb FBA inh conf,GDH-TPI counter-2,others
COc1ccc(NC(=O)C2(C)Cc3c(-c4ccc(N(C)C)cc4)ccnc3O2)cn1 (stereo unspecified),nt,40.3*,nt,27.4,nt,nt,128.7*,102.6*,
CCOC(=O)c1c(NC(=O)C2C3C=CC(C3)C2C(=O)O)sc2c1CC(C)CC2 (stereo unspecified),6.0,34.6*,-3.0,15.3,-0.1,4.3,57.9*,50.8*,
O=C(O)c1ccc(/C=N\Nc2ccc(S(=O)(=O)N3CCOCC3)cc2[N+](=O)[O-])cc1,-4.5,3.7,-1.5,0.5,-0.9,-2.5,nt,nt,
CS(=O)(=O)N(CC(=O)N/N=C/c1cc([N+](=O)[O-])ccc1Cl)c1ccccc1,-2.1,-0.1,-4.5,-1.4,-16.0,-1.5,nt,nt,
Cc1cccc(C(C)C)c1NC(=O)COC(=O)COc1ccc2c(C)cc(=O)oc2c1,-15.5,30.1*,1.2,5.5,0.8,-2.7,8.3,-0.2,
CN(C)/C=N/c1nc2nccc(-c3cccnc3)n2n1,1.1,27.2*,-1.1,1.3,-9.8,-0.7,152.3*,106.5*,
Cc1ccc(S(=O)(=O)n2c([N+](=O)[O-])cnc2C)cc1C,10.3,0.3,-2.7,6.3,0.3,1.9,nt,nt,
COc1cc(/C=N/NC(=O)c2ccncc2)cc(OC)c1OC,3.4,0.6,98.4,9.4,-0.2,-0.5,nt,nt,
COc1ccc(C(=O)Nc2cccc(OC(=O)c3ccco3)c2)cc1,-2.9,1.0,-5.6,3.7,19.8,0.7,nt,nt,
c1ccc(-n2c(-c3cccs3)nc3nc4ccccc4nc32)cc1,-7.7,95.7*,-2.0,1.4,-3.6,0.3,+,+,
Cn1c(/C=C/c2cccc([N+](=O)[O-])c2)c([N+](=O)[O-])c(=O)n(C)c1=O,-2.6,-0.8,84.7,3.1,5.4,-1.5,nt,nt,
CN(C)C(=O)COc1ccc2c3c(c(=O)oc2c1)CCCC3,2.1,61.5*,1.4,14.7,0.4,1.2,107.3*,83.5*,
C[C@H]1CN([C@@H](C)CO)C(=O)Cc2cc(NC(=O)CCC(F)(F)F)ccc2O[C@H]1CN(C)S(=O)(=O)c1ccc(Cl)cc1,-0.7,-2.1,-2.5,-0.9,nt,nt,nt,nt,
CCOc1c2ccoc2nc2c(OC)c(OC)ccc12,4.8,67.2*,-6.1,13.2,-0.4,-0.5,+,175.3*,
N#Cc1cnc(NCc2ccc(Cl)cc2Cl)nc1,7.2,0.2,3.8,0.0,-2.0,-1.3,nt,nt,
Nc1c2ccccc2nc2ccccc12,-6.6,63.4*,72.4,5.8,i,-2.5,72.5*,47.7*,
Cc1ccc(COn2c(-c3ccc(Cl)cc3)nc3ccc([N+](=O)[O-])cc32)cc1,-1.8,-0.2,10.2,18.4,7.6,-3.8,nt,nt,
COc1cc(C2c3c([nH]c(=O)[nH]c3=O)Nc3ccc4ccccc4c32)cc(OC)c1OC (stereo unspecified),18.2,33.9*,3.6,0.3,4.7,0.3,90.5*,74.5*,
Nc1nonc1-n1nnc(C(=O)N/N=C/c2cccnc2)c1CSC1=NCCS1,-17.9,4.0,-10.1,-3.8,12.4,2.6,nt,nt,
CN(CC(=O)Nc1cccc(F)c1)C(=O)C1(c2ccccc2)CC1,0.9,3.5,-2.5,4.2,nt,-0.5,nt,nt,
CN1CCN(c2oc(-c3ccc([N+](=O)[O-])cc3)nc2C#N)CC1,-3.9,-1.0,4.5,13.2,3.0,-2.9,nt,nt,
Cc1ccn2cc(-c3cccc(NC(=O)C(C)C)c3)nc2c1,-7.0,39.9*,0.2,10.4,nt,3.0,112.8*,86.6*,
COc1ccc(C(=O)N/N=C(\c2ccccc2)c2ccccn2)cc1,6.7,49.4*,98.2,17.1,2.7,-1.1,147.2*,115.5*,
COC(=O)CN(c1ccccn1)S(=O)(=O)c1ccccc1,4.2,37.5*,-3.5,16.7,-0.6,-0.9,115.4*,100.4*,
COc1ccc(N2C(=O)/C(=C/c3ccc([N+](=O)[O-])cc3)N=C2C)cc1,-2.7,-5.7,-2.8,9.5,0.3,-0.1,nt,nt,
SMILES,Rv3671c protease,Mtb FBA inh,Mtb betalactam,GDH-TPI counter-1,RecA splice inh,UGM FP inh,Mtb FBA inh conf,GDH-TPI counter-2,others
COc1ccc(-c2ccc3nnc(SCC(=O)N4CCCC4)n3n2)cc1,0.4,27.3*,-1.2,3.1,1.3,0.9,189.5*,160.2*,
O=C(Cc1cccs1)Nc1cccc(-c2nc3cc4ccccc4cc3[nH]2)c1,-346.9,55.8*,71.2,21.8,2.8,-1.3,-4.9,-4.2,
Cc1noc(C)c1S(=O)(=O)N1CCCC1C(=O)O (stereo unspecified),3.4,1.1,-7.4,7.4,-0.6,1.2,nt,nt,
COc1ccc(CC(=O)Nc2ccc(-c3cn4ccccc4n3)cc2)cc1,1.2,65.5*,-1.1,4.1,0.2,-0.1,+,+,
O=C(O)c1cn(-c2ccc(F)cc2)c2cc(N3CCNCC3)c(F)cc2c1=O,nt,33.3*,nt,8.8,nt,nt,169.9*,136.4*,
CC1(C)OC(c2ccccc2)=C/C(=C/C=Nc2ccccc2)O1,9.5,-1.5,13.0,22.6,-19.1,-1.3,nt,nt,
OC(c1ccccc1)c1nc(-c2ccc(Cl)cc2)cs1 (stereo unspecified),nt,1.7,nt,11.6,nt,nt,nt,nt,
CSc1ccccc1OCc1cc(C(=O)N2CCN3CCCC3C2)no1 (stereo unspecified),2.7,-0.9,2.4,-3.1,0.6,-0.1,nt,nt,
C[C@H](O)[C@@H]1C(=O)N2CCc3c([nH]c4ccccc34)[C@@H]2C[C@@H]1N(C)S(=O)(=O)c1ccccc1,nt,71.9*,nt,10.9,nt,nt,+,+,
O=C(NCCCN1CCOCC1)C(=O)NCc1ccccc1,-1.6,4.1,-2.9,-1.9,-1.6,2.1,nt,nt,
COn1c(-c2ccccc2)nc2c1CCc1nonc1-2,-1.2,5.5,-8.9,4.1,-0.2,1.1,nt,nt,
O=C1C(Br)=C(c2ccccc2)C(c2ccccc2)=C1c1ccccc1,nt,-1.3,nt,-7.8,nt,nt,nt,nt,
COc1ccc(-c2cc(C(F)(F)F)n3nc(C(=O)NCCN4CCOCC4)cc3n2)cc1,-6.1,39.2*,-7.2,7.6,-38.8,1.9,-1.2,-4.7,
O=[N+]([O-])c1ccc(C[n+]2c(-c3ccccc3)cc(-c3ccccc3)cc2-c2ccccc2)cc1,1.9,67.0*,9.7,-10.8,5.0,-2.1,+,+,
COc1ccc(S(=O)(=O)Nc2nc3c(s2)CCCC3)cc1,2.9,56.2*,-6.8,2.2,-0.4,-0.3,86.5*,67.6*,
COC(=O)c1ccc(COC(=O)CSCC(=O)Nc2ccc(C)cc2C)cc1,-2.2,3.8,52.0,3.2,nt,-1.1,nt,nt,
Cc1cc2c(cc1S(=O)(=O)N(C)Cc1ccccc1)OCC(=O)N2,8.1,0.7,-8.6,4.3,-1.2,-1.9,nt,nt,
CCC(C)n1c(-c2cccs2)nc2nc3ccccc3nc21 (stereo unspecified),-8.2,52.5*,20.3,12.5,-15.8,2.8,101.7*,76.3*,
O=C(O)c1ccccc1Sc1ncnc2sccc12,5.0,-1.4,0.1,0.0,-2.1,0.3,nt,nt,

# Bioassay records: PubChem BioAssay, several laboratories
